± gives the standard deviation.

In the assay the test system is OVCAR-3-derived ovarian cancer stem-like cells (spheroids). Nature of the assay: cell growth relative to untreated control; higher = more growth (less inhibition). The conditions noted are these: 2.29 µM; 96 h. The method in brief:
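After trypsin dissociation, OVCAR-3 spheroid-derived stem-like cells were placed in ultra-low attachment 96-well plates at 50,000 cells/mL in stem cell medium and preincubated for 24 h. Treatment at 2.29 uM followed for 96 h at 37°C, 5% CO2, with 4 replicate wells per compound. A 4 h TOX8 resazurin fluorescence read (ex 560/em 590 nm) gave viability, from which percent growth relative to untreated wells was derived after blank subtraction and Grubbs outlier removal.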
The compound `CC(=O)[O][Pb]([O]C(C)=O)([c]1ccccc1)[c]1ccccc1` yielded a cell growth of 80.2 ± 14%. `CC1=C[C@H]2O[C@@H]3[C@H](O)[C@@H](O)[C@@](C)([C@@]2(CO)CC1)[C@]31CO1`: the cell growth is 36 ± 10%.

Compound `S=C=NCc1ccccc1` registered a cell growth of 109 ± 28%.

In turn, `CC12CCC3C(CCC4CC(OC(=O)Cc5ccc(N(CCCl)CCCl)cc5)CCC43C)C1CCC(=O)N2` (stereo unspecified) showed a cell growth of 52.8 ± 15%. With `CCOC(=O)NC1=C(N2CC2)C(=O)C(NC(=O)OCC)=C(N2CC2)C1=O`, the cell growth worked out at 50.1 ± 9.1%. Then `O=[N+]([O-])c1ccc2c(c1)/C(=N/N=C1c3ccccc3Cc3ccccc31)c1cc([N+](=O)[O-])cc([N+](=O)[O-])c1-2`, with 57.1 ± 34%. Then `COc1ccc(NC2=NCCO2)c2c1CCCC2`, with 98.5 ± 10%; and `CC1=CC(O)C(O)C2(C)C1CC1OC(=O)C(O)C3C(C)C(O)C4(O)OCC13C42` (stereo unspecified), with 128 ± 36%. The compound `C[C@@H]1CC[C@@]2(OC1)O[C@H]1CC3[C@@H]4CC=C5C[C@@H](O[C@@H]6O[C@H](CO)[C@@H](O[C@@H]7O[C@@H](C)[C@H](O[C@@H]8O[C@@H](C)[C@H](O)[C@@H](O)[C@@H]8O)[C@@H](O)[C@H]7O)[C@H](O)[C@H]6O[C@@H]6O[C@@H](C)C(O)[C@@H](O)[C@H]6O)CC[C@]5(C)[C@H]4CC[C@]3(C)[C@H]1[C@@H]2C` (stereo partly specified) gave a cell growth of 8.03 ± 3.1%. Compound `CC[PH+](CC)CC.[Cl][Au]` returned a cell growth of 103 ± 27%. Then `COC1C(C)OC(OC2CC(C)(O)Cc3cc4c(c(O)c32)C(=O)c2c(O)cc3c(c2C4=O)OC2OC3(C)C(O)C(N(C)C)C2O)C(OC)C1(C)OC` (stereo unspecified), with 8.5 ± 3.2%. Then `NP(=O)(Oc1c2occc2cc2ccc(=O)oc12)N(CCCl)CCCl` (stereo unspecified), with 72.2 ± 18%. Then `CC1Oc2cc3c(-c4c(O)cc(O)c5c(O)c6c(cc45)OC(C)C(C)C6=O)c(O)cc(O)c3c(O)c2C(=O)C1C` (stereo unspecified), with 23.8 ± 48%. As for `Cc1cc(N(CCOS(C)(=O)=O)CCOS(C)(=O)=O)ccc1C=Nc1ccc(-c2csc(-c3ccccc3)n2)c(Cl)c1`, the cell growth was 97.7 ± 47%. For `O=[N+]([O-])[O-].O=[N+]([O-])[O-].O=[N+]([O-])[O-].[Ga+3]`, the cell growth is 120 ± 11%. Then `O=c1[nH]c2ccccc2n1C1CCN(CCCC(c2ccc(F)cc2)c2ccc(F)cc2)CC1`, with 90.6 ± 41%; and `C/C(=N\N=C(/[Se])N1CC2CCC(CC2)C1)c1ccccn1`, with 7.7 ± 2.4%; and `CC1(C)CC2=NO[Se]3=C2C(=NO3)C1`, with 22.1 ± 4.6%. On to `COc1cc([C@@H]2c3cc4c(c(O)c3C[C@H]3COC(=O)[C@@H]32)OCO4)cc(OC)c1OC`, for which the cell growth turned out to be 31.1 ± 4.7%. `CC[C@](C)(O)C(=O)O[C@H]1C(=O)O[C@@H]2C[C@H]3C(C)=C[C@H](O)[C@@H](O)[C@]3(C)[C@H]3[C@@]4(O)OC[C@]32[C@@H]1[C@@H](C)[C@H]4O` returned a cell growth of 138 ± 54%.

With `COc1cc2c(c(OC)c1OC)-c1ccc(OC)c(=O)cc1[C@@H](NC(C)=O)CC2`, the cell growth was determined as 47.9 ± 11%.

`CC(C)C(NC(=O)C(C(C)C)N(C)C)C(=O)N(C)C(C(=O)N1CCCC1C(=O)N1CCCC1C(=O)NCc1ccccc1)C(C)C` (stereo unspecified) displayed a cell growth of 24.5 ± 8.1%. Then `CC(=O)O[C@H]1C[C@H](O[C@H]2[C@@H](O)C[C@H](O[C@H]3[C@@H](O)C[C@H](O[C@H]4CC[C@@]5(C)[C@H](CC[C@@H]6[C@@H]5CC[C@]5(C)[C@@H](C7=CC(=O)OC7)CC[C@]65O)C4)O[C@@H]3C)O[C@@H]2C)OC(C)[C@H]1O[C@@H]1O[C@H](CO)[C@@H](O)[C@H](O)[C@H]1O` (stereo partly specified), with 21.7 ± 8.3%; and `CC1=C(N2CC2)C(=O)c2nc3n(c2C1=O)CCC3OC(=O)CCl` (stereo unspecified), with 65.2 ± 6.7%; and `Cc1cc(N(CCCl)CCCl)ccc1/C=N/NC(=O)Cc1cc(=O)oc2cc(O)ccc12`, with 113 ± 53%.

`O=[Se](O)O.[Na+]` returned a cell growth of 112 ± 29%.

As to `CCOC(OC1=C(C#N)CCC1)C(C)[Se]c1ccccc1` (stereo unspecified), the cell growth worked out at 147 ± 33%. In turn, `CC(C)C[C@H]1C(=O)N2CCC[C@H]2[C@]2(O)O[C@](NC(=O)[C@@H]3C=C4c5cccc6[nH]c(Br)c(c56)C[C@H]4N(C)C3)(C(C)C)C(=O)N12` gave a cell growth of 90.6 ± 6.8%.

The compound `C1COCCN1.S=C(S)N1CCOCC1` came in with a cell growth of 63.4 ± 11%.

In turn, `CO[C@@H](/C(C)=C/C=C/C(C)=C/c1coc(C)n1)[C@@H](C)[C@@H]1C[C@H](O)[C@@]2(C)O[C@@H]2/C=C/[C@@H](C)[C@H]2C[C@H](CC(=O)O2)C[C@@H]2O[C@H]2C(=O)O1` came in with a cell growth of 40.6 ± 7.4%. `c1csc(C[N+]23CN4CN(CN(C4)C2)C3)c1` displayed a cell growth of 108 ± 17%.

Values taken from the supplement of paper PMC3484114.
